In ChEMBL document CHEMBL3988442, “University of Dundee, Small-Polar-MMV Screening Library” (2021):
For some of these results: Results with a measured potency or affinity are listed apart.

What was measured:
Design in all cases: scale not given: direction of the effect not stated beside the values
[1] = biological target: Protein translocase subunit SecA (Escherichia coli (strain K12)) (UniProt P10408); test: Assay to Identify E. coli SecA ATPase Inhibitors; assay type: functional; settings: 30 µM
Sequence of Protein translocase subunit SecA (Escherichia coli (strain K12)) (P10408 whole entry): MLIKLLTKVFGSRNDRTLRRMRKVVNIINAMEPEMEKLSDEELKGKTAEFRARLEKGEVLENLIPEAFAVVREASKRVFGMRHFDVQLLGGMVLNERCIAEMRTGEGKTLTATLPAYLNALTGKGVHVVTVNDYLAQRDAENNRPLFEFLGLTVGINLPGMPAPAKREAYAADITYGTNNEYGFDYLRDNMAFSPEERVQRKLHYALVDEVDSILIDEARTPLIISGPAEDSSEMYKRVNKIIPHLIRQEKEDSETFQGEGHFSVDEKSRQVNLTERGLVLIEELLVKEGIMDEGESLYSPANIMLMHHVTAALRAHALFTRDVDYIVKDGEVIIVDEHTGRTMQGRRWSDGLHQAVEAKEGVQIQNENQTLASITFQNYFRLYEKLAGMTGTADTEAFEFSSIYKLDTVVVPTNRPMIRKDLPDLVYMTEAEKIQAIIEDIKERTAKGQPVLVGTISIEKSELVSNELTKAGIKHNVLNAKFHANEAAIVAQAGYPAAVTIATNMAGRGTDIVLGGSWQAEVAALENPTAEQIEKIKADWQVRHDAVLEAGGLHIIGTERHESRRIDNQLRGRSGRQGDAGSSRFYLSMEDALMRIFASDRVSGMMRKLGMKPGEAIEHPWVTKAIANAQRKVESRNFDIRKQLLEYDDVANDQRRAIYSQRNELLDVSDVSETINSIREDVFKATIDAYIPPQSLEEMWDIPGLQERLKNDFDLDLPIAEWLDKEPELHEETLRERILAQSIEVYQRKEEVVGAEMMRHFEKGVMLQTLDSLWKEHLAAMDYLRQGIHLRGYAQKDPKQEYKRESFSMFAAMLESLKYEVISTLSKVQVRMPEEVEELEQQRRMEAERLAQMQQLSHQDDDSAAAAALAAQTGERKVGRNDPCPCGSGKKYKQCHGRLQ

[2] = biological target: T1, Ubiquitin-activating enzyme e1, putative (Leishmania donovani (strain BPK282A1)) (UniProt E9BSI1); test: Leishmania donovani Ubiquitin Activating Enzyme (LdE1); assay type: functional; settings: 30 µM
T1 sequence (whole entry): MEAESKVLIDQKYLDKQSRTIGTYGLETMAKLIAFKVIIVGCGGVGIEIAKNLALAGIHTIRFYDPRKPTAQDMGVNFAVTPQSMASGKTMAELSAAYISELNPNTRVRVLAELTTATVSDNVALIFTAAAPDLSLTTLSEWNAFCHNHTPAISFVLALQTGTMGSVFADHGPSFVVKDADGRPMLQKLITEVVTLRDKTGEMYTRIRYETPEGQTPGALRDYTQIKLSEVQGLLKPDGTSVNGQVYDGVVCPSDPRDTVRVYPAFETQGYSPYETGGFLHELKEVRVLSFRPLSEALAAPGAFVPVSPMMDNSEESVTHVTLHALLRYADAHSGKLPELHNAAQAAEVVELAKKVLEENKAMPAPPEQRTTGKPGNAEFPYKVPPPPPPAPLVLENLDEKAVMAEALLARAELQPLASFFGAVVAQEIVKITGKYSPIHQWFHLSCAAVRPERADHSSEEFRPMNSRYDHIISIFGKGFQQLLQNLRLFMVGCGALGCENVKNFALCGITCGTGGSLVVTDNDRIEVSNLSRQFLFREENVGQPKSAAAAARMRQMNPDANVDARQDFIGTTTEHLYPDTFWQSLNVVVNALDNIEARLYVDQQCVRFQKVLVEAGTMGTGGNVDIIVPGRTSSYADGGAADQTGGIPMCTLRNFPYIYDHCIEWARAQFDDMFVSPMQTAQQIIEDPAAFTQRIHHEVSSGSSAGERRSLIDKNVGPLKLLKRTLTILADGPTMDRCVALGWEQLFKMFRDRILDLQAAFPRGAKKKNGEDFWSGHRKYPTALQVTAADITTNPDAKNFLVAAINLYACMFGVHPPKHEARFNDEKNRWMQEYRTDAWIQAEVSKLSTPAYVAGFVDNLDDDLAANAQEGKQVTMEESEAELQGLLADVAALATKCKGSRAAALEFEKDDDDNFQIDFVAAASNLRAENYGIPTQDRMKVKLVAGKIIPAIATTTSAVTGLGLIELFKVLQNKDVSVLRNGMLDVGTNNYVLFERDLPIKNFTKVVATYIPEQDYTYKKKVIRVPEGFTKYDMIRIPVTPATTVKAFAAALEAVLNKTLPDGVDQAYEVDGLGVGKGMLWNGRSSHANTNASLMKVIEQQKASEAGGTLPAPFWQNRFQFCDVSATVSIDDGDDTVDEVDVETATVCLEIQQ

[3] = biological target: AMP-activated protein kinase, AMPK (Homo sapiens) (UniProt P54646+O43741+P54619+Q9UGJ0+Q9Y478+Q13131+Q9UGI9); test: AMP-dependent Kinase enzyme assay. An in vitro enzyme assay that detects ADP turnover that is directly proportional to AMPK activity. This uses naive AMPK that is activated during the assay with MK-8722; assay type: functional; settings: 30 µM
[4] = biological target: Sialic acid-binding Ig-like lectin 9 (Homo sapiens) (UniProt Q9Y336); test: Hs-Siglec9 ALPHAscreen SOP 20170721; settings: 10 µM
Sequence of Sialic acid-binding Ig-like lectin 9 (Homo sapiens) (Q9Y336 whole entry): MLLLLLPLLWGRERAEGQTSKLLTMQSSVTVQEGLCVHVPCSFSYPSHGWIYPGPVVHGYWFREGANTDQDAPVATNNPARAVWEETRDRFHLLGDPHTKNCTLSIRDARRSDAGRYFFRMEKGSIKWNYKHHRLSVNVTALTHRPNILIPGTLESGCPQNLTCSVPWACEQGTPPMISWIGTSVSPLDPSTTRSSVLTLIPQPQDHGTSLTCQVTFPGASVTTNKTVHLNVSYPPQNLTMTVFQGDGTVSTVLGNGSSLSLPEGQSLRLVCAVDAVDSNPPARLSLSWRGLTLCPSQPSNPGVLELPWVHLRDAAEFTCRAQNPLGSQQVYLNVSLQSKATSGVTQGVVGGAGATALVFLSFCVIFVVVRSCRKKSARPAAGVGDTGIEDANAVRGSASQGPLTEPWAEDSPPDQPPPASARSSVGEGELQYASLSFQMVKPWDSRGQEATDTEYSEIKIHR

Trypanosoma cruzi = test: Trypanosoma cruzi phosphomannomutase and mannose-1-phosphate guanylyltransferase assay; assay type: functional; settings: 10 µM
[5] = biological target: T2, Arginase-2, mitochondrial (Homo sapiens) (UniProt P78540); test: in vitro enzyme assay to detect the production of urea directly proportional to the activity of Arginase II; assay type: functional; settings: 33.3 µM; further: in the data most compounds retested in dose-response had high values
T2 sequence (whole entry): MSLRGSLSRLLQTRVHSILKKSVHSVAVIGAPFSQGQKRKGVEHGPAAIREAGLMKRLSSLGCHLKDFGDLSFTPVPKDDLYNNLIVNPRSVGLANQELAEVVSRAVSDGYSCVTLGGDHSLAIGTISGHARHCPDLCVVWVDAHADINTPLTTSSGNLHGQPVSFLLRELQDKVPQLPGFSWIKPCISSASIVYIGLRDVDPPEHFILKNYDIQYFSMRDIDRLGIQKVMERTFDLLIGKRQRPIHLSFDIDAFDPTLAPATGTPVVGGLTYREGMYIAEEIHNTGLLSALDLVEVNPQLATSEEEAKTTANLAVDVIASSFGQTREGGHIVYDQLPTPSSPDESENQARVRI

[6] = biological target: T3, Proteasome subunit beta (Trypanosoma cruzi) (UniProt O96673); test: Trypanosoma cruzi proteasome chymotrypsin-like activity (TcProtChymo) assay.; further: in the data most compounds retested in dose-response had high values; assay type: functional; settings: 9.37 µM
T3 sequence (whole entry): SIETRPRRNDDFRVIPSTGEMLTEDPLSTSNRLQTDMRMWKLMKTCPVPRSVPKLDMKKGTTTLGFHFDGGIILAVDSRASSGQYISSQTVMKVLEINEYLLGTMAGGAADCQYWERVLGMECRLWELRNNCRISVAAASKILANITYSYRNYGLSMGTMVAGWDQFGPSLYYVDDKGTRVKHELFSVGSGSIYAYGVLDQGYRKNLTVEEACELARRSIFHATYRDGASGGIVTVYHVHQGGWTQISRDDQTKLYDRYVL

Homo sapiens = species: Homo sapiens; test: To identify inhibition of the IFN signalling (Jak-Stat) pathway via expression of an eGFP reporter gene under the control of an IFN-stimulated response element (ISRE) containing MxA promoter.; assay type: functional; settings: 30 µM
[7] = biological target: T4, Tyrosyl-tRNA synthetase, putative (Trypanosoma cruzi (strain CL Brener)) (UniProt Q4DSP6); test: Trypanosoma cruzi tyrosyl tRNA synthetase (TcYRS) _High Tyrosine SOP; assay type: functional; settings: 30 µM; further: in the data most compounds retested in dose-response had high values
T4 sequence (whole entry): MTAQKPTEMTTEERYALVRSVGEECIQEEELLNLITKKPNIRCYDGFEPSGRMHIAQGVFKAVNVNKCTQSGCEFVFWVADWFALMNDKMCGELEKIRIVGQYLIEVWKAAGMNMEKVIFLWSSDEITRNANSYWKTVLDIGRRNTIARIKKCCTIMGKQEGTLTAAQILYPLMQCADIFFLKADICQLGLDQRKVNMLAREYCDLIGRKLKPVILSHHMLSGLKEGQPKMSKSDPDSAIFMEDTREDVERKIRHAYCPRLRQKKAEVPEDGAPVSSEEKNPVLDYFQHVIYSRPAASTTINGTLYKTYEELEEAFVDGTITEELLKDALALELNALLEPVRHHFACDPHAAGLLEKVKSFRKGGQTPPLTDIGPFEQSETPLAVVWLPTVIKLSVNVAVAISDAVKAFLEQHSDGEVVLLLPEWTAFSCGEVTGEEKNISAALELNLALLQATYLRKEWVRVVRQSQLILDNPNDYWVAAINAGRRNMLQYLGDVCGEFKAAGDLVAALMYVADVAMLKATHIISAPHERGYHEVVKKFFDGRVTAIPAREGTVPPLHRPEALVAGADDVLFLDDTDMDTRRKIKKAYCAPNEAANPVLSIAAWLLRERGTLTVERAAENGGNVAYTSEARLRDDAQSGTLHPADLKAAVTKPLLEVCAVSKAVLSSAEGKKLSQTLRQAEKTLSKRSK

[8] = biological target: T4, Tyrosyl-tRNA synthetase, putative (Trypanosoma cruzi (strain CL Brener)); test: Trypanosoma cruzi tyrosyl tRNA synthetase (TcYRS) SOP; assay type: functional; settings: 30 µM
[9] = biological target: Chromo domain-containing protein 1 (Saccharomyces cerevisiae (strain ATCC 204508 / S288c) (Baker's yeast)) (UniProt P32657); test: ScCHD-1 Enzyme Inhibition Assay; assay type: functional; settings: 30 µM; further: in the data most compounds retested in dose-response had high values
Sequence of Chromo domain-containing protein 1 (Saccharomyces cerevisiae (strain ATCC 204508 / S288c) (Baker's yeast)) (P32657 whole entry, the tested form may be a part): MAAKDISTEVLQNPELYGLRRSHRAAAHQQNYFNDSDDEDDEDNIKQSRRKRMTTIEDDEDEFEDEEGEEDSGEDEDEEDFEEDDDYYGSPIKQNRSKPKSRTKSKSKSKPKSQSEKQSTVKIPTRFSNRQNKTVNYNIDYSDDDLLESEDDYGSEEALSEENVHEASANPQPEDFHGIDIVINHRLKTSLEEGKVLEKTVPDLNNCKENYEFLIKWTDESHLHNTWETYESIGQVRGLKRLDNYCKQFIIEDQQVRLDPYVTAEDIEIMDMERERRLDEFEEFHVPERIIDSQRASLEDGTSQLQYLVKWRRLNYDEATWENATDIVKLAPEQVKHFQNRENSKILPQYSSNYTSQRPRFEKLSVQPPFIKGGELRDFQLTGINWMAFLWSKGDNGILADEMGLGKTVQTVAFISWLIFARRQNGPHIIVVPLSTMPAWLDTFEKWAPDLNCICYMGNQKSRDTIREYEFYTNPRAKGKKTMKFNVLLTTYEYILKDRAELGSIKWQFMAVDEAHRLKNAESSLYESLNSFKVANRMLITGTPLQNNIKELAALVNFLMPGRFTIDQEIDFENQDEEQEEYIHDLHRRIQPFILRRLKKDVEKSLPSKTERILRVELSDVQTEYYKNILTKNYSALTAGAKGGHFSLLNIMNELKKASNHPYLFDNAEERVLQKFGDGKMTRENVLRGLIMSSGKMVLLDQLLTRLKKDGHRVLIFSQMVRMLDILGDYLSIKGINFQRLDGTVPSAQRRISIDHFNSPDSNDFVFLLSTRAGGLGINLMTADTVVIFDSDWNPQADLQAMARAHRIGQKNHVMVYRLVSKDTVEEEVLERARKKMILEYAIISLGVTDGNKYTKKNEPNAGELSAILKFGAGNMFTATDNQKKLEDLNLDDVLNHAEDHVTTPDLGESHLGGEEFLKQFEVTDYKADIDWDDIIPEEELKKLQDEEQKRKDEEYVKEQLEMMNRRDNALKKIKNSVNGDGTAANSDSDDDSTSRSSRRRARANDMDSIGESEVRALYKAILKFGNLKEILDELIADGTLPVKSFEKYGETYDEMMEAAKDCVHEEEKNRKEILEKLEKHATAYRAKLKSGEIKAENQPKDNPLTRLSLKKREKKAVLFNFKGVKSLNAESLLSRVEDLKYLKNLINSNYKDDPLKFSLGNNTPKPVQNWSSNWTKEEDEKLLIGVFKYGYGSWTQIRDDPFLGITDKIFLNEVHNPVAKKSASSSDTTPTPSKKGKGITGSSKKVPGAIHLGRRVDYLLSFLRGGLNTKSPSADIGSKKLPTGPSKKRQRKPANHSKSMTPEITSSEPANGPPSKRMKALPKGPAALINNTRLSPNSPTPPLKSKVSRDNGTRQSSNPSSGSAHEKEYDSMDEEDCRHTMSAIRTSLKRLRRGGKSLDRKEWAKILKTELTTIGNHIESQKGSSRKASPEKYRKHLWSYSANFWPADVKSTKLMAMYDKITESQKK

| SMILES | Percent Effect [1] | Percent Effect [2] | Percent Effect [3] | Percent Effect [4] | Percent Effect (Trypanosoma cruzi) | Percent Effect [5] | Percent Effect [6] | Percent Effect (Homo sapiens) | Percent Effect [7] | Percent Effect [8] | Percent Effect [9] |
| --- | --- | --- | --- | --- | --- | --- | --- | --- | --- | --- | --- |
| Cc1noc([C@@H]2C[C@H]3OCC[C@H]3N(S(C)(=O)=O)C2)n1 | -1.89% | 11% | -9.13% | 8.3% | 4.37% | -1.6% | 9.5% | 1.34% | 6.25% | 8.64% | -4.65% |
| Cc1cccc2c1OCCC2NCc1c(C)nn(C)c1N(C)C (stereo not given) | 1.41% | 18.4% | -5.71% | 0.779% | -3.95% | 7.28% | 16.9% | 24.8% | 1.47% | 7.32% | -18.2% |
| CS(=O)(=O)NCCCN1CCCC1Cc1ccccc1 (stereo not given) | -4.3% | 0% | -5.49% | 11.9% | 3.49% | -3.42% | 9.09% | 13% | 5.42% | 16.5% | -3.37% |
| CC(O)CN1CCN(C(=O)c2cnn(-c3ccc(Cl)cc3)c2)CC1 (stereo not given) | -8.22% | 5.33% | -3.17% | 23.3% | 6.13% | 5.21% | 11% | 7.52% | 1.64% | 8.64% | -3.32% |
| Cc1ccsc1[C@@H]1CCN(C(=O)CCC(=O)N2CCCCCC2)C[C@H]1O | -3.23% | 6.94% | -7.07% | -3.16% | 1.46% | -1.32% | 4.91% | -6.38% | 5.26% | 10.3% | -2.41% |
| CN(C)S(=O)(=O)c1ccc(CN2CCCC2c2ccccc2)o1 (stereo not given) | -4.81% | -7.89% | 2.57% | -3.79% | 9.06% | 2.88% | 5.33% | 15.1% | 6.4% | 23.5% | -6.96% |
| Cc1ccc(NC2CCN(C(=O)c3cccn3C)CC2)nn1 | -10.3% | 7.79% | -16.9% | 19.7% | 11.2% | 2.85% | 18.4% | 26.6% | 10.7% | 24.4% | -12.9% |
| CNS(=O)(=O)Cc1ccc(CNC(=O)Nc2cccnc2)cc1 | -1.42% | 30.4% | -9.66% | -12.1% | 4.25% | -6.08% | 14.2% | 11.1% | 6.4% | 16.5% | -12.7% |
| CCC(=O)N(C)C1CCN(Cc2ncc(C)c(OC)c2C)CC1 | -5.54% | 18.2% | -1.36% | -0.124% | 2.25% | 2.13% | 18.9% | 16.3% | 5.83% | 19.5% | -7.08% |
| O=C(NC1CCCC1)[C@@H]1CN(Cc2nccs2)C[C@H]2OCC[C@H]21 | -5.51% | 2.67% | -3.12% | -3.59% | -1.77% | 1.63% | -3.26% | 21.4% | 3.19% | -3.85% | 7.18% |
| CC(=O)N1C[C@H](NC(=O)c2cscn2)[C@@H]2OCCC[C@@H]21 | -1.76% | 10.8% | 2.39% | -9.14% | -5.38% | 7.33% | 23.2% | -9.35% | -1.08% | 10.3% | -0.517% |
| CN(C(=O)c1cccc(C(=O)NCC(F)(F)F)c1)c1ccccc1 | -6.02% | -2.6% | -0.584% | 2.53% | -5.8% | -6.9% | 9.82% | 7.29% | -1.07% | -8.64% | 0.0055% |
| COc1ccccc1OCc1cc(C(=O)N2CCN[C@H](C)C2)n[nH]1 | -4.07% | 8.11% | -4.98% | 25.9% | 4.63% | 2.38% | 27.4% | 3.54% | 1.59% | 12.2% | -8.49% |
| Cc1nc(CN(C)C2CCCN(c3cccnn3)C2)no1 (stereo not given) | -0.0171% | 20.8% | -7.88% | 0.261% | -3.18% | 5.34% | 9.29% | 37.1% | 4.85% | 0% | -5.56% |
| O=C(c1cccc(S(=O)(=O)NCCCc2ncc[nH]2)c1)N1CCOCC1 | -1.26% | 5.48% | -0.693% | -4.52% | -7.05% | 4.09% | 13.8% | 5.99% | 2.15% | 7.5% | -3.79% |
| CN(C)CC(=O)N1CCCC2(CCC(=O)N(CCc3c[nH]cn3)C2)C1 (stereo not given) | -1.9% | 15.6% | -0.193% | 10.6% | 1.48% | -45.5% | 11% | -2.33% | 9.68% | 16.1% | -1.67% |
| c1csc(CN2Cc3nccn3CC(Cn3cncn3)C2)n1 (stereo not given) | 1.97% | 2.74% | 0.961% | 63.8% | -0.794% | 3.19% | 11.2% | -1.52% | 4.17% | 13.6% | -0.0341% |
| Cc1csc(CNC(=O)NCCc2ccc3c(c2)OCCO3)n1 | -5.64% | 13% | -2.69% | -16.2% | 7.93% | -3.58% | 13.5% | 8.98% | 4.76% | 23.5% | -17.6% |
| O=C([C@H]1C[C@H]2OCC[C@H]2N(C(=O)C2CCOCC2)C1)N1CCCCO1 | -5.69% | 13.3% | -3.93% | 1.16% | 1.93% | -50.4% | 2.73% | -17.9% | 9.38% | 22.5% | -6.17% |
| CNc1cncc(C2CCCN2Cc2ccccn2)n1 (stereo not given) | -2.75% | -4.05% | 3.64% | 7.85% | 2.37% | 1.62% | 29.5% | -2.5% | 9.68% | 9.09% | -18.3% |
